Measurements reported in PubChem BioAssay (Tox21).
Inconclusive results are not listed. The source made the active and inactive calls. Unless noted, calls follow the shape of the dose curve; as a rule, active = well fitted curve in the direction sought with a large enough effect in the repeat runs; inconclusive = weak or mixed curves; inactive = no such curve, though single readings can be large; an effect the other way counts as inactive or inconclusive.

How the values were obtained:
[1] = qHTS assay to identify small molecule antagonists of the estrogen receptor alpha (ER-alpha) signaling pathway using the BG1 cell line in the presence of 0.1 nM 17-beta-estradiol - cell viability counter screen (AID 1259241); also: nearly all actives have a fitted effect of over 40% in size
Summary of the method: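 VM7Luc4E2, 4,000 cells/well, phenol red-free medium + 10% charcoal-stripped FBS; 24 hr plating; cpd + 0.1 nM E2 final, 22 hr 37C/5% CO2; CellTiter-Fluor 30 min, fluorescence.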

[2] = qHTS assay to identify small molecule antagonists of the androgen receptor (AR) signaling pathway using the MDA cell line in the presence of 0.5 nM R1881 - cell viability counter screen (AID 1259242); also: nearly all actives have a fitted effect of over 45% in size
Summary of the method: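 Human breast carcinoma MDA-kb2 cells, cultured without CO2, receive compounds alongside 0.5 nM (final) R1881 agonist. After 16 hr at 37C, viability is taken as live-cell protease signal.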

[3] = biological target: Androgen receptor (Homo sapiens) (UniProt P10275); experiment: qHTS assay to identify small molecule antagonists of the androgen receptor (AR) signaling pathway using the MDA cell line in the presence of 0.5 nM R1881 (AID 1259243); also: nearly all actives have a fitted effect of over 50% in size
Summary of the method: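 Cells: MDA-kb2 (MMTV-luc). Stimulus: 0.5 nM R1881. Time: 16 hr, 37C, no CO2. Detection: ONE-Glo luminescence after 30 min at RT.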

[4] = biological target: Estrogen receptor (Homo sapiens) (UniProt P03372); experiment: qHTS assay to identify small molecule antagonists of the estrogen receptor alpha (ER-alpha) signaling pathway using the BG1 cell line in the presence of 0.1 nM 17-beta-estradiol (AID 1259244); also: nearly all actives have a fitted effect of over 50% in size
Summary of the method: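 Seeding of stripped-serum-adapted VM7Luc4E2 cells, 24 h attachment, compound transfer, then 0.1 nM final 17beta-estradiol; after 22 h incubation, ONE-Glo reagent and luminescence reading.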

[5] = qHTS assay to identify small molecule HDAC inhibitors (AID 1259364);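 also: wild-type HCT-116 cells with endogenous class I/II HDAC activity; top concentration of the series differs between compounds; nearly all actives have a fitted effect of over 45% in size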
Summary of the method: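 After a 2 hr compound incubation (37C, 5% CO2), HCT-116 cells seeded at 1,500/well the day before received HDAC-Glo reagent; signal read as luminescence after 30 min at room temperature.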

[6] = qHTS assay to identify small molecule HDAC inhibitors - cell viability counter screen (AID 1259365); also: series mostly up to about 92 µM; nearly all actives have a fitted effect of over 50% in size
Summary of the method: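 Luminescence from CellTiter-Glo, developed 30min at room temperature, reports viability of wild-type HCT-116 cells treated 2hr with compounds at 37 C and 5% CO2 after overnight plating.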

[7] = qHTS assay to identify small molecule agonists of the sonic hedgehog signaling (Shh) pathway - cell viability counter screen (AID 1259366); also: nearly all actives have a fitted effect of over 50% in size
Summary of the method: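 Cytotoxicity counter screen run in the same wells as the Shh reporter assay. NIH/3T3 cells carrying a Gli1 response element–driven luciferase were treated with DMSO-dissolved compounds for 24hr, and live-cell protease activity was measured with CellTiter-Fluor.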

[8] = qHTS assay to identify small molecule antagonists of the sonic hedgehog signaling (Shh) pathway - cell viability counter screen (AID 1259367); also: nearly all actives have a fitted effect of over 55% in size
Summary of the method: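 Conditioned medium drove Shh signaling in 3T3 Gli1-Luc cells exposed to compounds at 37C and 5% CO2. Viability was determined from CellTiter-Fluor fluorescence, with reagent incubated 1 hr after 23 hr of treatment.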

[9] = qHTS assay to identify small molecule agonists of the sonic hedgehog signaling (Shh) pathway (AID 1259368; calls by dose curve;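 also: NIH/3T3-derived 3T3Gli1-Luc cells carrying a stable Gli1-driven firefly luciferase reporter; series mostly up to about 92 µM; nearly all actives have a fitted effect of over 15% in size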)
Summary of the method: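 Stable NIH/3T3 Gli1-Luc reporter clone; 24 hr cpd exposure after a 4 hr settling period; luminescence endpoint.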

[10] = biological target: Androgen receptor (Homo sapiens) (UniProt P10275); experiment: qHTS assay to identify small molecule agonists of the androgen receptor (AR) signaling pathway in the presence of an antagonist (AID 1259381; calls by dose curve; also: nearly all actives have a fitted effect of over 15% in size)
Summary of the method: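 AR antagonist background: nilutamide 3.0uM final. Cell line: MDA-kb2, MMTV-driven luciferase, responsive to both AR and GR. Exposure 16hr, 37C, no CO2; ONE-Glo luminescence.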

[11] = qHTS assay to identify small molecule antagonists of the estrogen receptor beta (ER-beta) signaling pathway - cell viability counter screen (AID 1259382); also: series mostly up to about 92 µM; nearly all actives have a fitted effect of over 55% in size
Summary of the method: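 HEK293T ER-beta-UAS-bla, 2% charcoal-stripped FBS; compounds + 1nM E2 16 hr 37C; CellTiter-Glo luminescence, 30 min RT.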

[12] = biological target: Estrogen receptor (Homo sapiens) (UniProt P03372); experiment: qHTS assay to identify small molecule agonists of the estrogen receptor alpha (ER-alpha) signaling pathway in the presence of an antagonist (AID 1259383; calls by dose curve; also: top concentration of the series differs between compounds; nearly all actives have a fitted effect of over 15% in size)
Summary of the method: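 ER-alpha agonism measured under antagonist challenge: 10.0nM ICI-182,780 (final) plus compound, 15 concentrations, 22hr, VM7Luc4E2 ERE-luciferase cells. Read by luminescence.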

[13] = qHTS assay to identify small molecule agonists or antagonists of the thyroid stimulating hormone receptor (TSHR) signaling pathway - wild type cell line counter screen (AID 1259384; calls by dose curve)
Summary of the method: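 Wild-type HEK293 cells were plated 18 h at 37 C/5% CO2, pin-dosed with compound plus Ro20-1724 medium, held 30 min at room temperature, then given cAMP-d2 and anti-cAMP-cryptate; fluorescence was read after 1 h. Fifteen concentrations, triplicate.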

[14] = biological target: Thyrotropin receptor (Homo sapiens) (UniProt P16473); experiment: qHTS assay to identify small molecule antagonists of the thyroid stimulating hormone receptor (TSHR) signaling pathway (AID 1259385; calls by dose curve; also: nearly all actives have a fitted effect of over 20% in size)
Summary of the method: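 TSHR-HEK293 cells were plated and held 18 h at 37C/5% CO2, then given compound plus Ro20-1724 and stimulated with TSH at 1.5 ng/mL final. After 30 min at room temperature, cAMP was detected with cAMP-d2/anti-cAMP-cryptate (1 h) by fluorescence.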

[15] = qHTS assay to identify small molecule antagonists of the sonic hedgehog signaling (Shh) pathway (AID 1259369; calls by dose curve; also: nearly all actives have a fitted effect of over 45% in size)
Summary of the method: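 Gli1 transcriptional reporter (firefly Luc) in NIH/3T3 background, conditioned-medium activated. 24hr exposure, luminescence endpoint.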

[16] = biological target: Estrogen receptor beta (Homo sapiens) (UniProt Q92731); experiment: qHTS assay to identify small molecule agonists of the estrogen receptor beta (ER-beta) signaling pathway (AID 1259377; active = well fitted activation curve with a large enough effect in the signal ratio in the repeat runs, not every such curve was filed as active; the % refers to the signal ratio)
Summary of the method: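 HEK293T ER-beta-UAS-bla; 2% charcoal-stripped FBS; cells pre-incubated 6 hr, compound 16 hr, 37C/5% CO2; LiveBLAzer B/G FRET substrate 2 h RT; fluorescence intensity read.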

[17] = biological target: Estrogen receptor beta (Homo sapiens) (UniProt Q92731); experiment: qHTS assay to identify small molecule antagonists of the estrogen receptor beta (ER-beta) signaling pathway (AID 1259378; active = well fitted inhibition curve with a large enough effect in the signal ratio in the repeat runs, not every such curve was filed as active; the % refers to the signal ratio)
Summary of the method: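 ER-beta-UAS-bla HEK293T (GripTite) cells in 2% charcoal-stripped FBS medium were preincubated 6 hr at 37C, dosed with compound, then stimulated with 1 nM E2 (final) for 16 hr; beta-lactamase reporter read by B/G FRET fluorescence after 2 hr substrate loading.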

[18] = qHTS assay to identify small molecule agonists of the androgen receptor (AR) signaling pathway in the presence of an antagonist - cell viability counter screen (AID 1259379);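 also: MDA-kb2 human breast cancer cells carrying an MMTV luciferase reporter; series mostly up to about 92 µM; nearly all actives have a fitted effect of over 25% in size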
Summary of the method: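 Counter screen for cell viability run in parallel with the AR agonist-mode luciferase assay. MDA-kb2 cells were co-treated with nilutamide (3.0uM final) and compounds, then incubated 16 hr at 37C, and CellTiter-Fluor fluorescence was measured.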

[19] = qHTS assay to identify small molecule agonists of the estrogen receptor beta (ER-beta) signaling pathway - cell viability counter screen (AID 1259380); also: nearly all actives have a fitted effect of over 30% in size
Summary of the method: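 In this qHTS counter screen, HEK293T cells carrying an ER-beta/UAS beta-lactamase reporter, grown in 2% charcoal-stripped FBS, received compound for 16 hr; ATP-based CellTiter-Glo luminescence was then read after 30 min at room temperature.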

[20] = qHTS assay to identify small molecule phospholipidosis (PLD) inducers (AID 1259344; active = well fitted curve in the direction sought with a large enough effect; an effect the other way counts as inactive or inconclusive)
Summary of the method: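 After 4 h attachment on collagen I, HepG2 cells were dosed with compound alongside LipidTOX Red, kept 24 h at 37 C, fixed, and imaged for lamellar phospholipid pits.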
% is scaled to controls: 0 for no effect and ±100 for the full control effect.

Sequence of Estrogen receptor beta (Homo sapiens) (Q92731 whole entry, looked up): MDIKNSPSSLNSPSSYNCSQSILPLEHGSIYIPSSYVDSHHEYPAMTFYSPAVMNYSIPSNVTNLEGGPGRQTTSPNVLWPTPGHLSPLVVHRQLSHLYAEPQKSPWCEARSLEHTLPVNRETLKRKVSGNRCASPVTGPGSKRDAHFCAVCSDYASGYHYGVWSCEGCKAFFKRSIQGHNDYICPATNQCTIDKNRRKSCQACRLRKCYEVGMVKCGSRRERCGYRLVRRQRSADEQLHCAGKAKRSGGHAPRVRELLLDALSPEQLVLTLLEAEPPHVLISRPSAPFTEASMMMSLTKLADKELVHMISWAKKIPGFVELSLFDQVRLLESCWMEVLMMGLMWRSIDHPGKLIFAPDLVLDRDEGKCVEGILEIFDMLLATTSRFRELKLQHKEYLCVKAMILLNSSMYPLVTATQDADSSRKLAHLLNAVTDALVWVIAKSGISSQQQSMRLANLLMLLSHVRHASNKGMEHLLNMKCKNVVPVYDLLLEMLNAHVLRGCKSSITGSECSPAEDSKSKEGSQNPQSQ
Sequence of Androgen receptor (Homo sapiens) (P10275 whole entry, looked up): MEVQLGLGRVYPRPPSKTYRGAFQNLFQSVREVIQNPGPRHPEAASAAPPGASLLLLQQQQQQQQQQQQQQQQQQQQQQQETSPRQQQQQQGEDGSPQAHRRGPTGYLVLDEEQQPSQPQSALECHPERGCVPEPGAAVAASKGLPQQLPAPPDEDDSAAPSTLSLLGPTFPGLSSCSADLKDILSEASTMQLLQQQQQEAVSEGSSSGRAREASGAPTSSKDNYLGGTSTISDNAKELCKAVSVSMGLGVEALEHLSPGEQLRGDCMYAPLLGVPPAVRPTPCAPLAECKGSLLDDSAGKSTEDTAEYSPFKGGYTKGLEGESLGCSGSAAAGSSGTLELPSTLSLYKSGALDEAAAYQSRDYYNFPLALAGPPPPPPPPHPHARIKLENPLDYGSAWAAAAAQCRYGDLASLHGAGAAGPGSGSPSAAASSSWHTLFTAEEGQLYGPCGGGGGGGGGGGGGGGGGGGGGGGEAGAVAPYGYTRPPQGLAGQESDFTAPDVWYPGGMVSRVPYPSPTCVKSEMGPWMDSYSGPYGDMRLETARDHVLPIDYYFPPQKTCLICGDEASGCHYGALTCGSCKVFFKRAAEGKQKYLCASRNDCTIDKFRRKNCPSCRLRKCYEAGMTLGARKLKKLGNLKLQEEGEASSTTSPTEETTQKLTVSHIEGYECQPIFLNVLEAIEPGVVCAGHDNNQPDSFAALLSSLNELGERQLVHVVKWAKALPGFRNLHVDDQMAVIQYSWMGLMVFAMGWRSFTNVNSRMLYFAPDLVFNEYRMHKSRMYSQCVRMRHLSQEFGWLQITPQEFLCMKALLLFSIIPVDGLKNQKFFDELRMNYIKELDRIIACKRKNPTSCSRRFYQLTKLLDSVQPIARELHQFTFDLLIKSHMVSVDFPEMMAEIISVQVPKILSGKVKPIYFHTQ
Sequence of Thyrotropin receptor (Homo sapiens) (P16473 whole entry, looked up): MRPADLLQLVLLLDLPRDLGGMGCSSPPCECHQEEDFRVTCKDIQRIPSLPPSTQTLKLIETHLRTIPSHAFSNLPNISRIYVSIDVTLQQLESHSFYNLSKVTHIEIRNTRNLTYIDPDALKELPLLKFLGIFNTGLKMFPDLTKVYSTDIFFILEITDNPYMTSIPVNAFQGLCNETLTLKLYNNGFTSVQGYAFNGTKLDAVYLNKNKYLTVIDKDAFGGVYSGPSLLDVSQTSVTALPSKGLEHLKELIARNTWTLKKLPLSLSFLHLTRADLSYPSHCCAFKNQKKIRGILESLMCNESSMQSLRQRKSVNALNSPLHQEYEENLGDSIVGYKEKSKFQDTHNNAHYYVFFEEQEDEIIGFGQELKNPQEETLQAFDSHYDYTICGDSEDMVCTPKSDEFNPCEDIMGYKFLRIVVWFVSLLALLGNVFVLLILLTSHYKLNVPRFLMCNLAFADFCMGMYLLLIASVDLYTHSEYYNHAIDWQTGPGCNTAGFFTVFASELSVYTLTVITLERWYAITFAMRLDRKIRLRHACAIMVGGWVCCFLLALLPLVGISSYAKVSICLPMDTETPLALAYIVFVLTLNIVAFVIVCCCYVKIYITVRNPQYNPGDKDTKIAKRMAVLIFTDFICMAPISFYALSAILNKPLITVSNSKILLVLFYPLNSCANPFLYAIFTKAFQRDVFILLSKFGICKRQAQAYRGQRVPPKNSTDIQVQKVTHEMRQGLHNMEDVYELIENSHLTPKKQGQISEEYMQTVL
Sequence of Estrogen receptor (Homo sapiens) (P03372 whole entry, looked up): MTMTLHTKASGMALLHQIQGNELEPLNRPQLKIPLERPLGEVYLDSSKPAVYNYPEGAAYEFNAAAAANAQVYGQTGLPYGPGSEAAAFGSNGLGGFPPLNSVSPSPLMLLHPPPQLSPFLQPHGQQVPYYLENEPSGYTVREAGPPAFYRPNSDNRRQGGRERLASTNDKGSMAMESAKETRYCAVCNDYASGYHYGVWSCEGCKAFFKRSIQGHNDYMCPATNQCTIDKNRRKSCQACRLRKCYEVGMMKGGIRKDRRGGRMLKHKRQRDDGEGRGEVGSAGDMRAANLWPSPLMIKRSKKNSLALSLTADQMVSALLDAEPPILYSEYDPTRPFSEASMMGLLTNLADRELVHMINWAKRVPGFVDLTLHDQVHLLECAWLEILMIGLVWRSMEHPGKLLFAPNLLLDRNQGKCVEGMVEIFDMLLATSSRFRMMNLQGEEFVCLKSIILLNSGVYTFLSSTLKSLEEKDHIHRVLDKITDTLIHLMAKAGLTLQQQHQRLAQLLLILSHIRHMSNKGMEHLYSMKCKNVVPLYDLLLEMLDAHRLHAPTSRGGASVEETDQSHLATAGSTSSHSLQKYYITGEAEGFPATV

CNC(=O)O/N=C(/CSC)C(C)(C)C
inactive: outcome [1] | Potency [2] | Potency [3] | Potency [4] | Potency [5] | outcome [6] | Potency [7] | Potency [8] | outcome [9] | Potency [10] | Potency [11] | Potency [12] | outcome [13] | outcome [14]

CC[C@H](N)c1ccccc1
inactive: outcome [1] | Potency [2] | Potency [3] | Potency [4] | Potency [5] | outcome [6] | Potency [7] | Potency [8] | outcome [9] | Potency [15] | Potency [16] | outcome [17] | Potency [18] | Potency [19] | Potency [11] | Potency [12] | outcome [13] | outcome [14]

N[C@@H]1C[C@H]1c1ccccc1
inactive: outcome [1] | Potency [2] | Potency [3] | Potency [4] | Potency [20] | Potency [5] | outcome [6] | Potency [7] | Potency [8] | outcome [9] | Potency [15] | Potency [16] | outcome [17] | Potency [18] | Potency [10] | Potency [11] | Potency [12] | outcome [13] | outcome [14]

O=S1(=O)OCCO1
inactive: outcome [1] | Potency [2] | Potency [3] | Potency [5] | outcome [6] | Potency [7] | Potency [8] | outcome [9] | Potency [15] | Potency [18] | Potency [19] | Potency [10] | Potency [11] | outcome [13] | outcome [14]

Clc1cc2c(cc1Cl)Oc1cc(Cl)c(Cl)cc1O2
inactive: activity change, negative = cytotoxicity [1] -0.812% [at 0.349 µM] | viability change, negative = cytotoxic [2] -3.69% [at 0.349 µM] | activity, negative = inhibition [3] 16.7% [at 0.349 µM] | activity change, negative = inhibition [5] 0.908% [at 0.349 µM] | activity change, negative = cytotoxicity [6] 6.76% [at 0.349 µM] | viability change, negative = cytotoxic [7] -1.46% [at 0.349 µM] | activity change [9] 0.117% [at 0.349 µM] | activity change, negative = inhibition [15] -6.77% [at 0.349 µM] | activation [16] -4.72% [at 0.348 µM] | activity, negative = inhibition [17] 4.24% [at 0.349 µM] | activity change, negative = cytotoxicity [18] 1.17% [at 0.35 µM] | activation [10] 3.07% [at 0.349 µM] | activity change, negative = cytotoxicity [11] -1.8% [at 0.349 µM] | cAMP activity change [13] 1.16% [at 0.349 µM] | activity change, negative = inhibition [14] -3.4% [at 0.349 µM]

ClC1=C(Cl)C2(Cl)C(CBr)CC1(Cl)C2(Cl)Cl (stereo not drawn)
inactive: outcome [1] | Potency [2] | Potency [4] | Potency [20] | Potency [5] | outcome [6] | Potency [7] | Potency [8] | outcome [9] | outcome [17] | Potency [18] | Potency [19] | Potency [11] | outcome [13] | outcome [14]

NC(=O)CS(=O)C(c1ccccc1)c1ccccc1 (stereo not drawn)
inactive: outcome [1] | Potency [2] | Potency [4] | Potency [20] | Potency [5] | outcome [6] | Potency [7] | Potency [8] | Potency [15] | Potency [16] | outcome [17] | Potency [18] | Potency [11] | Potency [12] | outcome [13] | outcome [14]

O=C(Cl)C(Cl)(Cl)Cl
inactive: outcome [1] | Potency [2] | Potency [4] | Potency [5] | outcome [6] | Potency [7] | Potency [8] | outcome [9] | Potency [15] | Potency [16] | outcome [17] | Potency [18] | Potency [19] | Potency [11] | outcome [13] | outcome [14]
